SMILES strings stand for the structures. “And” between values parts separate entries of the source, which are not always exact repeats. Equal values may be shown once. Records with an inconclusive call do not appear. Values without a mark were called inactive. The source made the active and inactive calls. Calls come from the whole dose curve; as a rule, active = well fitted curve in the direction sought with a large enough effect; inconclusive = small, poorly fitted or top-dose-only effect, or another doubt; inactive = no such curve, though single readings can be large; an effect the other way counts as inactive or inconclusive.

Experiment [1] is described as follows: BET inhibitor-based combinations targeting novel dependencies in MECOM-rearranged (r) AML: SET-2 cell line (AID 2202231).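 For viability: plate controls were DMSO treated cells for no effect and wells without cells for full effect.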 Note: nearly all actives have a fitted effect of over 35% in size. Conditions: SET-2 AML cells viability, CellTiter-Glo luminescence, 48 h; viability: hits give low values, concentration not given here. The method, boiled down: (§1)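 500 cells/well; 11-pt dose curve; 48 h, standard incubator; CellTiter-Glo luminescence after 15 min RT; DMSO/empty-well normalization; AUC plus Z-AUC (mean-centered within each line).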
In general terms: In ATP-based viability assays light output follows the ATP content of the culture.

Experiment [2] in a line: BET inhibitor-based combinations targeting novel dependencies in MECOM-rearranged (r) AML: OCI-AML3 cell line (AID 2202232). Note: nearly all actives have a fitted effect of over 35% in size. Conditions: Potency: OCI-AML3 viability. The method, boiled down:
as §1

Experiment [3] can be described thus: BET inhibitor-based combinations targeting novel dependencies in MECOM-rearranged (r) AML: MV-4-11 cell line (AID 2202233). Note: nearly all actives have a fitted effect of over 45% in size. The method, boiled down: (§2)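 Cells were plated at 500 per well and exposed to each drug across an 11-point dose range for 48 hr at standard incubator conditions. Viability was read by CellTiter-Glo luminescence, and activity was expressed as AUC and per-cell-line Z-transformed AUC.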

Experiment [4] is described as follows: BET inhibitor-based combinations targeting novel dependencies in MECOM-rearranged (r) AML: HNT-34 cell line (AID 2202234). Note: nearly all actives have a fitted effect of over 35% in size. The method, boiled down: as §2
Experiment [5] is described as follows: BET inhibitor-based combinations targeting novel dependencies in MECOM-rearranged (r) AML: UCSD-AML1 cell line (AID 2202235). Note: nearly all actives have a fitted effect of over 40% in size. The method, boiled down:
as §2

Experiment [6] can be described thus: BET inhibitor-based combinations targeting novel dependencies in MECOM-rearranged (r) AML: AML-191 cell line (AID 2202236; note: nearly all actives have a fitted effect of over 35% in size). The method, boiled down:
as §1

Experiment [7] in a line: BET inhibitor-based combinations targeting novel dependencies in MECOM-rearranged (r) AML: AML-194 cell line (AID 2202237; note: nearly all actives have a fitted effect of over 40% in size). The method, boiled down:
as §1
Potency is the fitted concentration of half-maximal effect.

`CCN(CC)CCNC(=O)c1c(C)[nH]c(/C=C2/C(=O)Nc3ccc(-c4csc(-c5ccccc5)n4)cc32)c1C`: the Potency in experiment [1] is 9.34 µM (active); in experiment [2], 18.6 µM (active); in experiment [3], 1180 nM (active); in experiment [4] it was 26.3 µM (active); in experiment [5], 9340 nM (active); in experiment [6] it was 7.42 µM (active).
With `CC(=O)c1ccc2c(c1)c1cc(C(C)=O)ccc1n2CCNC(C)C`, the Potency in experiment [1] is 1.18 µM (active); in experiment [2], 1.05 µM (active); in experiment [3] it was 525 nM (active); in experiment [4], 1.32 µM (active); in experiment [5], 833 nM (active); in experiment [6], 0.833 µM (active). Moreover, the Potency in experiment [7] was 1.32 µM (active).
With `Cc1ccc(F)c(NC(=O)Nc2ccc(-c3cccc4[nH]nc(N)c34)cc2)c1`, the Potency in experiment [1] was 14.8 µM (active); in experiment [2], 18.6 µM (active); in experiment [3] it was 7.4 nM (active); in experiment [4] it was 26.3 µM (active); in experiment [5], 16600 nM (active); in experiment [6] it was 16.6 µM (active). Further, the Potency in experiment [7] was 16.6 µM (active).
In the case of `Cc1ccc(C(=O)N(CCCN)[C@@H](c2oc3cc(Cl)ccc3c(=O)c2Cc2ccccc2)C(C)C)cc1`, the Potency was 0.166 µM (active) in experiment [1]; 0.0263 µM (active) in experiment [2]; 37.2 nM (active) in experiment [3]; 0.0132 µM (active) in experiment [4]; 14.8 nM (active) in experiment [5]; 0.0468 µM (active) in experiment [6].
For `COc1ccc(-c2nc(N3CCOCC3)c3sc(CN(C)c4ncc(C(=O)NO)cn4)cc3n2)cn1`, the Potency was 0.0295 µM (active) in experiment [1]; 0.0332 µM (active) in experiment [2]; 23.5 nM (active) in experiment [3]; 0.0417 µM (active) in experiment [4]; 29.5 nM (active) in experiment [5]; 0.0468 µM (active) in experiment [6].
Turning to `COc1cc([C@@H]2c3cc4c(cc3[C@@H](O[C@@H]3O[C@@H]5CO[C@@H](c6cccs6)O[C@H]5[C@H](O)[C@H]3O)[C@H]3COC(=O)[C@H]23)OCO4)cc(OC)c1O`, the Potency was 1.18 µM (active) in experiment [1]; 0.263 µM (active) in experiment [2]; 46.8 nM (active) in experiment [3]; 0.235 µM (active) in experiment [4]; 132 nM (active) in experiment [5]; 0.332 µM (active) in experiment [6].
`C=CC(=O)Nc1cccc(C)c1Nc1ncc2cc(-c3c(Cl)c(OC)cc(OC)c3Cl)ccc2n1`: the Potency in experiment [1] was 14.8 µM (active); in experiment [2] it was 10.5 µM (active); in experiment [3] it was 4170 nM (active); in experiment [4], 8.33 µM (active); in experiment [5], 5250 nM (active); in experiment [6], 13.2 µM (active). Further, the Potency in experiment [7] is 11.8 µM (active).
Consider `CC[C@H]1OC(=O)[C@H](C)[C@@H](O[C@H]2C[C@@](C)(OC)[C@@H](O)[C@H](C)O2)[C@H](C)[C@@H](O[C@@H]2O[C@H](C)C[C@H](N(C)C)[C@H]2O)[C@](C)(O)C[C@@H](C)C(=O)[C@H](C)[C@@H](O)[C@]1(C)O`, for which the viability (commonly a read-out of living cells in per cent, often relative to untreated cells) in experiment [1] is 113%. The Potency entry in experiment [2], in experiment [3], in experiment [4], in experiment [5], in experiment [6] and in experiment [7] was “inactive” each time.
On to `CN(CCOc1ccc(C[C@H](Nc2ccccc2C(=O)c2ccccc2)C(=O)O)cc1)c1ccccn1`, for which the viability in experiment [1] is 94.3% and 95.3%. For the same molecule, the Potency entry in experiment [2], in experiment [3], in experiment [4], in experiment [5] and in experiment [6] was “inactive” throughout.
Take `COCCn1c2c([n+](Cc3cnccn3)c1C)C(=O)c1ccccc1C2=O`: the Potency in experiment [1] is 1.18 µM (active); in experiment [2], 0.0525 µM (active); in experiment [3], 66.1 nM (active); in experiment [4], 0.166 µM (active); in experiment [5], 105 nM (active); in experiment [6] it was 0.148 µM (active). In addition, the Potency in experiment [7] is 0.186 µM (active).
Take `N[C@@H]1CN(c2c(F)cc3c(=O)c(C(=O)O)cn([C@@H]4C[C@@H]4F)c3c2Cl)CC12CC2`: the viability in experiment [1] was 105%. Also, the Potency entry in experiment [2], in experiment [3], in experiment [4], in experiment [5], in experiment [6] and in experiment [7] was “inactive” in each case.
As to `COc1ccnc2[nH]cc(C(=O)C(=O)N3CCN(C(=O)c4ccccc4)C[C@H]3C)c12`, the viability in experiment [1] was 113%. The Potency result in experiment [2], in experiment [3], in experiment [4], in experiment [5], in experiment [6] and in experiment [7] was “inactive” throughout.
For the molecule `CCCCC(=O)OCC(=O)[C@]1(O)Cc2c(O)c3c(c(O)c2[C@@H](O[C@H]2C[C@H](NC(=O)C(F)(F)F)[C@H](O)[C@H](C)O2)C1)C(=O)c1c(OC)cccc1C3=O`, the Potency in experiment [1] is 4.17 µM (active); in experiment [2], 0.59 µM (active); in experiment [3], 235 nM (active); in experiment [4], 1.86 µM (active); in experiment [5], 833 nM (active); in experiment [6], 1.66 µM (active). Besides, in experiment [7], the Potency was 2.63 µM (active).
On to `COc1cc(OC)cc(N(CCNC(C)C)c2ccc3ncc(-c4cnn(C)c4)nc3c2)c1`, for which the Potency in experiment [1] was 18.6 µM (active); in experiment [2], 18.6 µM (active); in experiment [3], 16600 nM (active); in experiment [4] it was 2.35 µM (active); in experiment [5], 10500 nM (active); in experiment [6], 18.6 µM (active). In addition, in experiment [7], the Potency is 18.6 µM (active).
On to `Cc1ccc(Nc2ncc3c(n2)N(C)C(=O)N(c2cc(NC(=O)c4cccc(C(F)(F)F)c4)ccc2C)C3)cn1`, for which the Potency in experiment [1] was 0.934 µM (active); in experiment [2] it was 0.263 µM (active); in experiment [3], 37.2 nM (active); in experiment [4], 0.0118 µM (active); in experiment [5] it was 93.4 nM (active); in experiment [6], 0.0833 µM (active).
Turning to `Nc1cc(COc2c(Cl)cc(C[C@H](N)C(=O)O)cc2Cl)c2oc(-c3ccccc3)nc2c1`, the Potency was 11.8 µM (active) in experiment [1], 13.2 µM (active) in experiment [2], 10500 nM (active) in experiment [3] and 20.9 µM (active) in experiment [6]. In addition, the Potency entry in experiment [4], in experiment [5] and in experiment [7] was “inactive” throughout.
Turning to `COC(=O)[C@@H]1CC2=CC(=O)CC[C@]2(C)[C@@]23O[C@@H]2C[C@@]2(C)[C@@H](CC[C@@]24CCC(=O)O4)[C@H]13`, in experiment [1], the viability was 106%. In addition, the Potency entry in experiment [2], in experiment [3], in experiment [4], in experiment [5] and in experiment [6] was “inactive” throughout.
With `N#Cc1ccc(C(c2ccc(C#N)cc2)n2cncn2)cc1`, the viability in experiment [1] is 96.2%. In addition, the Potency result in experiment [2], in experiment [3], in experiment [4], in experiment [5], in experiment [6] and in experiment [7] was “inactive” each time.

(Values after PubChem BioAssay (NCATS).)
